According to PubChem BioAssay AID1159580 (chemical genetic matrix, 2015):
The campaign covered roughly 5,500 compounds. About 2,000 (36%) were called active. Another 18% or so got no clear call; they are omitted. Cut-off read from the data, not from the text of the source: active = normalized growth mostly below about 0.91 (no sharp cut-off); inconclusive = no clear call, values can overlap the other calls; inactive = mostly above about 0.92. This is one part of the list.

Experiment: chemical genetic growth profiling, strain panel (AID 1159580);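 note: tested at 20 µM; growth read once vehicle control cultures reached saturation at 30 °C; 1 = growth at the plate median or of vehicle wells; lower values mean less growth of the strain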
Settings: growth OD
[1] = S. cerevisiae deletion strains, locus YAL013W, strain DEP1, stronger effect = lower value
[2] = S. cerevisiae deletion strains, locus YBR229C, strain ROT2, stronger effect = lower value
[3] = S. cerevisiae deletion strains, locus YDL101C, strain DUN1, stronger effect = lower value
[4] = S. cerevisiae deletion strains, locus YDL134C, strain PPH21, stronger effect = lower value
[5] = S. cerevisiae deletion strains, locus YDR150W, strain NUM1, stronger effect = lower value
[6] = S. cerevisiae deletion strains, locus YEL061C, strain CIN8, stronger effect = lower value
[7] = S. cerevisiae deletion strains, locus YGR078C, strain PAC10, stronger effect = lower value
[8] = S. cerevisiae deletion strains, locus YHR030C, strain SLT2, stronger effect = lower value
[9] = S. cerevisiae deletion strains, locus YHR087W, strain rtc3, stronger effect = lower value
[10] = S. cerevisiae deletion strains, locus YJR043C, strain POL32, stronger effect = lower value
[11] = S. cerevisiae deletion strains, locus YJR075W, strain HOC1, stronger effect = lower value
[12] = S. cerevisiae deletion strains, locus YLR039C, strain RIC1, stronger effect = lower value
[13] = S. cerevisiae deletion strains, locus YLR058C, strain SHM2 (second series), stronger effect = lower value
[14] = S. cerevisiae deletion strains, locus YLR085C, strain ARP6, stronger effect = lower value
[15] = S. cerevisiae deletion strains, locus YLR262C, strain YPT6, stronger effect = lower value
[16] = S. cerevisiae deletion strains, locus YML094W, strain GIM5, stronger effect = lower value
[17] = S. cerevisiae deletion strains, locus YMR219W, strain ESC1, stronger effect = lower value
[18] = S. cerevisiae deletion strains, locus YMR263W, strain SAP30, stronger effect = lower value
[19] = S. cerevisiae deletion strains, locus YNL153C, strain GIM3, stronger effect = lower value
[20] = S. cerevisiae deletion strains, locus YNL298W, strain CLA4 (second series), stronger effect = lower value
[21] = S. cerevisiae deletion strains, locus YNL322C, strain KRE1, stronger effect = lower value
[22] = S. cerevisiae deletion strains, locus YNR030W, strain Alg12, stronger effect = lower value
[23] = S. cerevisiae deletion strains, locus YPL055C, strain LGE1, stronger effect = lower value
[24] = S. cerevisiae deletion strains, locus YPL241C, strain CIN2, stronger effect = lower value
[25] = S. cerevisiae deletion strains, locus YPR135W, strain CTF4, stronger effect = lower value
[26] = S. cerevisiae deletion strains, locus YMR307W, strain GAS1, stronger effect = lower value

Measured: normalized growth

O=c1c2cc(NS(=O)(=O)c3ccc(Cl)cc3)ccc2oc2ncccc12
inactive: [1] 0.979 | [2] 1.02 | [3] 0.988 | [4] 1 | [5] 0.961 | [6] 1.04 | [7] 0.979 | [8] 0.998 | [9] 1.06 | [10] 0.976 | [11] 1.03 | [12] 1.03 | [13] 1.02 | [14] 1.04 | [15] 1.07 | [16] 1.08 | [17] 1.02 | [18] 0.991 | [19] 0.993 | [20] 0.997 | [21] 0.994 | [22] 1.02 | [23] 1.04 | [24] 1.01 | [25] 0.984

Cn1nccc1NS(=O)(=O)c1cccc(Cl)c1
inactive: [1] 1.01 | [2] 1.01 | S. cerevisiae deletion strains, locus YCL061C, strain MRC1, stronger effect = lower value 1.02 | [3] 1 | [4] 0.969 | [5] 1.04 | [6] 1.01 | [7] 1.02 | [8] 1.07 | [9] 1.01 | [10] 1.03 | [11] 1.02 | [12] 0.98 | [13] 1.04 | [14] 0.984 | [15] 1.07 | [16] 0.972 | [17] 0.998 | [18] 1.03 | [26] 0.957 | [19] 1.01 | [20] 1.03 | [21] 1 | [22] 0.995 | [23] 1 | [24] 0.975 | [25] 1.08 | S. cerevisiae strains, strain wild type, stronger effect = lower value 1.01

Cc1ccc(S(=O)(=O)Nc2ccc(Oc3ccc(F)cc3)cc2)cc1
active: [8] 0.767 | S. cerevisiae deletion strains, locus YLR113W, strain HOG1, stronger effect = lower value 0.739 | S. cerevisiae deletion strains, locus YPL256C, strain CLN2, stronger effect = lower value 0.815
inactive: S. cerevisiae deletion strains, locus YAR019C, strain CDC15, stronger effect = lower value 0.98 | S. cerevisiae deletion strains, locus YBL105C, strain PKC1, stronger effect = lower value 0.977 | S. cerevisiae deletion strains, locus YBR135W, strain CKS1, stronger effect = lower value 0.983 | S. cerevisiae deletion strains, locus YBR136W, strain MEC1, stronger effect = lower value 0.985 | S. cerevisiae deletion strains, locus YBR160W, strain CDC28, stronger effect = lower value 0.976 | S. cerevisiae deletion strains, locus YDL017W, strain CDC7, stronger effect = lower value 0.985 | S. cerevisiae deletion strains, locus YDL028C, strain MPS1, stronger effect = lower value 0.987 | [3] 0.982 | S. cerevisiae deletion strains, locus YDL108W, strain KIN28, stronger effect = lower value 0.977 | S. cerevisiae deletion strains, locus YDL132W, strain cdc53, stronger effect = lower value 0.974 | S. cerevisiae deletion strains, locus YDL214C, strain PRR2, stronger effect = lower value 0.907 | S. cerevisiae deletion strains, locus YDR052C, strain DBF4, stronger effect = lower value 0.979 | S. cerevisiae deletion strains, locus YDR054C, strain cdc34, stronger effect = lower value 0.975 | S. cerevisiae deletion strains, locus YDR226W, strain ADK1, stronger effect = lower value 0.983 | S. cerevisiae deletion strains, locus YDR477W, strain SNF1, stronger effect = lower value 0.927 | S. cerevisiae deletion strains, locus YER123W, strain YCK3, stronger effect = lower value 0.866 | S. cerevisiae deletion strains, locus YER133W, strain GLC7, stronger effect = lower value 0.93 | S. cerevisiae deletion strains, locus YFL009W, strain cdc4, stronger effect = lower value 0.983 | S. cerevisiae deletion strains, locus YFL029C, strain CAK1, stronger effect = lower value 0.977 | S. cerevisiae deletion strains, locus YFR003C, strain YPI1, stronger effect = lower value 0.979 | S. cerevisiae deletion strains, locus YFR019W, strain FAB1, stronger effect = lower value 0.95 | S. cerevisiae deletion strains, locus YFR028C, strain CDC14, stronger effect = lower value 0.972 | S. cerevisiae deletion strains, locus YGR040W, strain KSS1, stronger effect = lower value 0.915 | S. cerevisiae deletion strains, locus YGR052W, strain FMP48, stronger effect = lower value 0.91 | S. cerevisiae deletion strains, locus YGR092W, strain DBF2, stronger effect = lower value 0.839 | S. cerevisiae deletion strains, locus YHR079C, strain IRE1, stronger effect = lower value 0.876 | S. cerevisiae deletion strains, locus YHR082C, strain KSP1, stronger effect = lower value 0.895 | S. cerevisiae deletion strains, locus YHR205W, strain SCH9, stronger effect = lower value 0.926 | S. cerevisiae deletion strains, locus YIL147C, strain SLN1, stronger effect = lower value 0.992 | S. cerevisiae deletion strains, locus YJL095W, strain BCK1, stronger effect = lower value 0.9 | S. cerevisiae deletion strains, locus YJL128C, strain PBS2, stronger effect = lower value 0.946 | S. cerevisiae deletion strains, locus YJL157C, strain FAR1, stronger effect = lower value 0.908 | S. cerevisiae deletion strains, locus YJR016C, strain ILV3, stronger effect = lower value 0.981 | S. cerevisiae deletion strains, locus YJR066W, strain TOR1 (second series), stronger effect = lower value 0.892 | S. cerevisiae deletion strains, locus YJR066W, strain TOR1, stronger effect = lower value 0.968 | S. cerevisiae deletion strains, locus YKL048C, strain ELM1, stronger effect = lower value 0.934 | S. cerevisiae deletion strains, locus YKL067W, strain YNK1, stronger effect = lower value 0.905 | S. cerevisiae deletion strains, locus YKL101W, strain HSL1, stronger effect = lower value 0.887 | S. cerevisiae deletion strains, locus YKL193C, strain SDS22, stronger effect = lower value 0.978 | S. cerevisiae deletion strains, locus YKL203C, strain TOR2, stronger effect = lower value 0.979 | S. cerevisiae deletion strains, locus YLR133W, strain CKI1, stronger effect = lower value 0.916 | S. cerevisiae deletion strains, locus YLR403W, strain SFP1, stronger effect = lower value 0.914 | S. cerevisiae deletion strains, locus YML070W, strain DAK1, stronger effect = lower value 0.868 | S. cerevisiae deletion strains, locus YMR001C, strain CDC5, stronger effect = lower value 0.986 | S. cerevisiae deletion strains, locus YMR205C, strain PFK2 (second series), stronger effect = lower value 0.918 | S. cerevisiae deletion strains, locus YMR277W, strain FCP1, stronger effect = lower value 0.985 | S. cerevisiae deletion strains, locus YNL006W, strain LST8, stronger effect = lower value 0.996 | S. cerevisiae deletion strains, locus YNL020C, strain ARK1, stronger effect = lower value 0.898 | S. cerevisiae deletion strains, locus YNL161W, strain CBK1, stronger effect = lower value 0.978 | S. cerevisiae deletion strains, locus YNL183C, strain NPR1, stronger effect = lower value 0.836 | S. cerevisiae deletion strains, locus YNL207W, strain RIO2, stronger effect = lower value 0.985 | S. cerevisiae deletion strains, locus YNL222W, strain SSU72, stronger effect = lower value 0.969 | S. cerevisiae deletion strains, locus YNL307C, strain MCK1 (second series), stronger effect = lower value 0.873 | S. cerevisiae deletion strains, locus YOL078W, strain AVO1, stronger effect = lower value 0.978 | S. cerevisiae deletion strains, locus YOL136C, strain PFK27, stronger effect = lower value 0.88 | S. cerevisiae deletion strains, locus YOR061W, strain CKA2, stronger effect = lower value 0.898 | S. cerevisiae deletion strains, locus YOR119C, strain RIO1, stronger effect = lower value 0.981 | S. cerevisiae deletion strains, locus YOR231W, strain MKK1, stronger effect = lower value 0.849 | S. cerevisiae deletion strains, locus YOR329C, strain SCD5, stronger effect = lower value 0.983 | S. cerevisiae deletion strains, locus YPL031C, strain PHO85, stronger effect = lower value 0.913 | S. cerevisiae deletion strains, locus YPL153C, strain RAD53, stronger effect = lower value 0.862 | S. cerevisiae deletion strains, locus YPL204W, strain HRR25, stronger effect = lower value 0.896 | S. cerevisiae deletion strains, locus YPL209C, strain IPL1, stronger effect = lower value 0.979 | S. cerevisiae deletion strains, locus YPR025C, strain CCL1, stronger effect = lower value 0.984 | S. cerevisiae deletion strains, locus YPR106W, strain ISR1, stronger effect = lower value 0.965 | S. cerevisiae deletion strains, locus YPR111W, strain DBF20, stronger effect = lower value 0.953 | S. cerevisiae deletion strains, strain NNK1, stronger effect = lower value 0.969 | S. cerevisiae deletion strains, strain TSCII, stronger effect = lower value 0.98

CCn1c(=O)c2[nH]c(-c3ccccc3)nc2n(CC)c1=O
inactive: S. cerevisiae deletion strains, locus YAL040C, strain CLN3, stronger effect = lower value 1 | S. cerevisiae deletion strains, locus YCL061C, strain MRC1 (second series), stronger effect = lower value 0.997 | S. cerevisiae deletion strains, locus YDR363W, strain ESC2, stronger effect = lower value 1.01 | S. cerevisiae deletion strains, locus YER002W, strain NOP16, stronger effect = lower value 1.04 | [26] 0.992 | S. cerevisiae deletion strains, locus YNL175C, strain NOP13, stronger effect = lower value 1.01 | S. cerevisiae deletion strains, locus YNL197C, strain WHI3, stronger effect = lower value 1.01 | S. cerevisiae deletion strains, locus YNL224C, strain SQS1, stronger effect = lower value 1 | S. cerevisiae deletion strains, locus YOR083W, strain WHI5 (second series), stronger effect = lower value 1.01 | [23] 1 | [24] 1.01
